Compound activity from PubChem BioAssay.
PLK1 PBD inh = qHTS for Inhibitors of PLK1-PDB (polo-like kinase 1 - polo-box domain): Primary Screen; 360,000 tested, 2.8% active; Potency, µM, for the others: max response, negative = inhibition, hits mostly inhibitors; Plk1 PBD binding of FITC phosphopeptide, fluorescence polarization; Serine/threonine-protein kinase PLK1 (Homo sapiens), P53350; further: series mostly up to about 57 µM; on the % scale 0 is the no-effect control and ±100 the full control effect; nearly all actives have a fitted effect of over 65% in size
L3MBTL1 inh = qHTS Assay for the Inhibitors of L3MBTL1; Lethal(3)malignant brain tumor-like protein 1 (Homo sapiens), Q9Y468; AlphaScreen L3MBTL1–H3K9me1 peptide binding; Potency, µM (titrated, usually from 57.1 µM), without a hit: at the highest dose activity, negative = inhibition, actives largely listed as inhibitors; 230,000 tested, 0.66% active; AID 485360, 2010; further: on the % scale 0 is the no-effect control and ±100 the full control effect; nearly all actives have a fitted effect of over 60% in size
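AlphaScreen assay: L3MBTL1 (50 nM final) was preincubated 30 min at room temperature with biotinylated H3(1-15)K9me1 peptide (75 nM final), then 30 min with library compounds; streptavidin donor and nickel chelate acceptor beads (10 ug/mL final) added, 30 min dark.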
HP1b binding inh = HTS for Inhibitors of HP1-beta Chromodomain Interactions with Methylated Histone Tails; Chromobox protein homolog 1 (Homo sapiens), P83916; AlphaScreen HP1-beta / biotin-H3K9me3 peptide binding; Potency, µM (highest dose often 114 µM), inactives show at the highest dose activity change, negative = inhibition, actives largely listed as inhibitors; 390,000 tested, 0.56% active; AID 540317, 2011; further: nearly all actives have a fitted effect of over 70% in size
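AlphaScreen: HP1-beta (50 nM) preformed 30 min with biotin-H3(1-18)K9me3 peptide (50 nM) in PBS pH 7.4, 0.01% Tween-20. Compound added for 30 min at RT, then streptavidin donor/nickel chelate acceptor beads (10 ug/mL) for 30 min.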
VDR inh = Inhibitors of the vitamin D receptor (VDR): qHTS; 400,000 tested, 0.93% active; VDR-SRC2-3 peptide fluorescence polarization, 2 h; AID 504847, 2011; Vitamin D3 receptor (Homo sapiens), P11473; Potency, µM, for inactives: max response, negative = inhibition, hits mostly inhibitors; further: on the % scale 0 is the no-effect control and ±100 the full control effect
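Compounds are added to VDR with labelled SRC2-3 coactivator peptide and held 2 h at room temperature. Inhibition of the VDR–peptide interaction is then read as a change in fluorescence polarization.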
JMJD2A Tudor inh = qHTS Assay for Inhibitors of JMJD2A-Tudor Domain; Lysine-specific demethylase 4A (Homo sapiens), O75164; AlphaScreen JMJD2A-Tudor / H3K4me3 peptide binding; Potency, µM (highest dose often 114 µM), for the others: at the top dose activity change, negative = inhibition, actives largely listed as inhibitors; 390,000 tested, 4.4% active; further: on the % scale 0 is the no-effect control and ±100 the full control effect; nearly all actives have a fitted effect of over 50% in size
BAZ2B inh = qHTS Assay for Inhibitors of BAZ2B | 360,000 tested, 4.4% active | AlphaScreen BAZ2B-H3K14Ac peptide displacement | Potency, µM (highest dose often 114 µM), inactives show at the top dose activity change, negative = inhibition, actives largely listed as inhibitors | Bromodomain adjacent to zinc finger domain protein 2B (Homo sapiens), Q9UIF8; further: on the % scale 0 is the no-effect control and ±100 the full control effect; nearly all actives have a fitted effect of over 60% in size
Target sequence (Q9UIF8 whole entry, looked up, the tested form may be a part): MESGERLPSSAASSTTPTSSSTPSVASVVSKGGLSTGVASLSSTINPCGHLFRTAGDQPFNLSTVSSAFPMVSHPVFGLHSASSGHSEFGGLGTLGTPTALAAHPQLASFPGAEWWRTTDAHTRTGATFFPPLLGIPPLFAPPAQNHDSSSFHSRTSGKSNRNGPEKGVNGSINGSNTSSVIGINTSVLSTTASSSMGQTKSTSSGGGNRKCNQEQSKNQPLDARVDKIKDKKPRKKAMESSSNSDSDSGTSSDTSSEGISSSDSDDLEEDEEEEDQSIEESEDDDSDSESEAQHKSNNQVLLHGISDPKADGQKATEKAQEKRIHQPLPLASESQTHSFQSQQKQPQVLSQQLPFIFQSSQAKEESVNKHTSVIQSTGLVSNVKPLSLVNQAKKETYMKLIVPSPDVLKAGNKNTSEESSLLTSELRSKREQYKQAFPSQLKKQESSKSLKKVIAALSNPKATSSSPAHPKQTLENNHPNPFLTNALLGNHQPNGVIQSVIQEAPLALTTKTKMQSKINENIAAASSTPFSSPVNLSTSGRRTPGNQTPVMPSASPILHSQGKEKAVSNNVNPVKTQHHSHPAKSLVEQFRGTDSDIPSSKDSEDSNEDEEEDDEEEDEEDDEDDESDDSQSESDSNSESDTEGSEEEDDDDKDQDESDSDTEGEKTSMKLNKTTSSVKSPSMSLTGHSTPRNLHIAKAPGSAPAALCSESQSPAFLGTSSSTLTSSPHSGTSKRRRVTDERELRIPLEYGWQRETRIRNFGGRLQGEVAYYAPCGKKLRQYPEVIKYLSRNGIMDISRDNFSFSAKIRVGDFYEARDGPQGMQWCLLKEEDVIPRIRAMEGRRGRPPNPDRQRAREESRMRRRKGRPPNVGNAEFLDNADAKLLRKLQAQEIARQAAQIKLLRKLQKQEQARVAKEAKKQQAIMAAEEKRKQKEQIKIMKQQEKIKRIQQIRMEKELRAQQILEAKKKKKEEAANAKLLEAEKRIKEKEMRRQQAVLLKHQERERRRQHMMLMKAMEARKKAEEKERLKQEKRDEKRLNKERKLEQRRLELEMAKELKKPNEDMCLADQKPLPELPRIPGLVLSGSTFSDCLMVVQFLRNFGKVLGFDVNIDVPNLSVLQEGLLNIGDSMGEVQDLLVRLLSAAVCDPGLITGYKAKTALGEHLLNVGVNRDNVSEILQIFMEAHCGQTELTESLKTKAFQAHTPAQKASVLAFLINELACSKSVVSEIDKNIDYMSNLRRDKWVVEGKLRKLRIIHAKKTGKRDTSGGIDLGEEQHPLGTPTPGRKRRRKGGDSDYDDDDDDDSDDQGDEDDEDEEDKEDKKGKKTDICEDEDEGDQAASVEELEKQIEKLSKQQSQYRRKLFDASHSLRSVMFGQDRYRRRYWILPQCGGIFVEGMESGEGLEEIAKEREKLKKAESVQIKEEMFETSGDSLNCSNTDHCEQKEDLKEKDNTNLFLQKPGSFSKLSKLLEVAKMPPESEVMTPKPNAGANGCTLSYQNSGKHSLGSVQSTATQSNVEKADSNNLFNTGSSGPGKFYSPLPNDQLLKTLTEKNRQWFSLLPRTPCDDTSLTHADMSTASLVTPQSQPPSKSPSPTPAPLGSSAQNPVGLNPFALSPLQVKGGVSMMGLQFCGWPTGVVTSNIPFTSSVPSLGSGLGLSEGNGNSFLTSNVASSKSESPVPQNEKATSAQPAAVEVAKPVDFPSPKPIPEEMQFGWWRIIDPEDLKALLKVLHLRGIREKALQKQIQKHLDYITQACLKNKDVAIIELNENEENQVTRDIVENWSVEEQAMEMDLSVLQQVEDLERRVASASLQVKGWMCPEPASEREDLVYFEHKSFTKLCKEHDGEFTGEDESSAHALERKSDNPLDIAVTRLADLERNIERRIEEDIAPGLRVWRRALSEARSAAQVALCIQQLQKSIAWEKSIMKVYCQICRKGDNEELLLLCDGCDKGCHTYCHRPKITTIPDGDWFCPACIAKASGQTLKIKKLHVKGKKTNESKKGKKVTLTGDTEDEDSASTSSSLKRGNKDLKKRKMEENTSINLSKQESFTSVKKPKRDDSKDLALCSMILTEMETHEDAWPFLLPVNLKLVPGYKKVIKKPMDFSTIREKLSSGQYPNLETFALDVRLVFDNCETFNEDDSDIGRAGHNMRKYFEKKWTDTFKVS
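In this displacement format the biotinylated H3(5-23) peptide acetylated at Lys14 serves as ligand at 50 nM, with BAZ2B at 50 nM in PBS pH 7.4 containing 0.01% Tween-20. Donor and acceptor beads are 10 ug/mL final.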
VDR confirm = qHTS for Inhibitors of the vitamin D receptor (VDR): Hit Validation in Primary Screen; Potency, µM, actives largely listed as inhibitors; AID 602199, 2012; VDR-coactivator inhibition assay, qHTS confirmation; shares compounds with VDR inh; 840 tested, 89% active
VDR FP = qHTS for Inhibitors of the vitamin D receptor (VDR): Hit Validation using a Fluorescein Assay; Potency, µM (titrated, usually from 57.1 µM), for inactives: at the top dose activity change, negative = inhibition, most hits filed as inhibitors; 840 tested, 48% active; VDR-coactivator binding, fluorescein fluorescence polarization; shares compounds with VDR inh
VDR bla reporter = qHTS for Inhibitors of the vitamin D receptor (VDR): Hit Validation using a Beta-Lactamase Assay. shares compounds with VDR inh. VDR beta-lactamase reporter cells, FRET ratio; cells co-treated with VDR agonist LG190178. Potency, µM (top dose mostly 46.1 µM), without a hit: top-dose activity change, negative = inhibition, usual class: inhibitors. 840 tested, 23% active; further: on the % scale 0 is the no-effect control and ±100 the full control effect
VDR cytotox = qHTS for Inhibitors of the vitamin D receptor (VDR): Hit Validation using a Cytotoxicity Assay. shares compounds with VDR inh. 840 tested, 18% active. Potency, µM (titrated, usually from 48.3 µM), for the others: top-dose activity change, negative = cytotoxicity, usual class: cytotoxic. cytotoxicity counter-screen, cell viability, qHTS;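 further: plate controls were DMSO for no effect and high-concentration cycloheximide for full effect; nearly all actives have a fitted effect of over 75% in size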
TbPYK inh = qHTS of Trypanosoma Brucei Inhibitors: Confirmatory Assay for Cherry-picked Compounds; shares compounds with PLK1 PBD inh; recombinant TbPYK, Kinase-Glo ATP luminescence; Potency, µM (highest dose often 76.9 µM), inactives show at the highest dose activity change, negative = inhibition, most hits filed as inhibitors; 890 tested, 67% active; further: on the % scale 0 is the no-effect control and ±100 the full control effect; nearly all actives have a fitted effect of over 70% in size
TbPYK ADP-Glo = qHTS of Trypanosoma Brucei Inhibitors: Orthogonal Assay for Cherry-picked Compounds; shares compounds with PLK1 PBD inh; recombinant TbPYK, ADP-Glo luminescence, 60 min; Potency, µM (titrated, usually from 76.9 µM), without a hit: top-dose activity change, negative = inhibition, hits mostly inhibitors; 890 tested, 62% active; further: on the % scale 0 is the no-effect control and ±100 the full control effect; nearly all actives have a fitted effect of over 75% in size
Numbers without * were called inactive; ? = inconclusive; nt = not tested or not shown. Only some compounds are listed: those with a hit (about 6.9% of all), similar ones and a draw of the others. The call rests on the fitted dose curve; in most records, active means well fitted curve in the direction sought with a large enough effect; inconclusive means small, poorly fitted or top-dose-only effect, or another doubt; inactive means no such curve, though single readings can be large; an effect the other way counts as inactive or inconclusive. Potency means the concentration at half of the fitted maximal effect.

SMILES	PLK1 PBD inh	L3MBTL1 inh	HP1b binding inh	VDR inh	JMJD2A Tudor inh	BAZ2B inh	VDR confirm	VDR FP	VDR bla reporter	VDR cytotox	TbPYK inh	TbPYK ADP-Glo
CC1CCN(C(CC(=O)c2ccccc2)C(=O)c2ccccc2)CC1 (configuration not stated)	?	nt	?	25.1µM*	20µM*	nt	10.6*	?	?	?	20µM*	12.6µM*
CCCOc1ccc(N2CC(C(=O)Nc3ccccc3F)CC2=O)cc1 (configuration not stated)	-6.3%	-0.4%	26.9%	-2.0%	-7.5%	2.5%	nt	nt	nt	nt	nt	nt
COc1cc(/C=C2\C(=O)NC(=O)N(c3ccccc3)C2=O)c([N+](=O)[O-])cc1OC	11.9µM*	16.8%	1.3%	44.7µM*	-25.6%	-24.5%	26.7*	20µM*	53.2%	29.4%	15.8µM*	35.5µM*
COc1cc(/C=C/[N+](=O)[O-])ccc1OC(=O)c1cccnc1	3.36µM*	-8.1%	15.9%	25.1µM*	-22.6%	-31.9%	6.7*	?	?	?	7.08µM*	15.8µM*
C[C@]12CC[C@@H]3c4ccc(O)c(O)c4CC[C@H]3[C@@H]1CC[C@@H]2O	?	nt	15.8µM*	-15.3%	8.91µM*	56.2µM*	nt	nt	nt	nt	10µM*	10µM*
C[C@]12CC[C@@H]3c4cc(O)c(O)cc4CC[C@H]3[C@@H]1CC[C@@H]2O	21.2µM*	nt	?	-16.9%	12.6µM*	?	nt	nt	nt	nt	2.24µM*	3.55µM*
Cc1ccc2c(c1)[C@@H]1CN(C)CC[C@H]1N2	nt	nt	nt	4.1%	nt	nt	nt	nt	nt	nt	nt	nt
CCCCC1C(=O)NC(=S)NC1=O	nt	12.5%	nt	nt	nt	-26.2%	nt	nt	nt	nt	nt	nt
